This is an account of results in PubChem BioAssay.

A number with no mark means an inactive call.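 How the source made its calls: active means inhibition at or above 50% relative to wild type and mutant plate controls; inactive means inhibition below 50%.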

The nature of this assay: inhibitors of Chlamydomonas gravitaxis, primary screen, whole organism, Chlamydomonas reinhardtii, WT vs cilia-less mutant, absorbance, 96-well (AID 463189).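 Further: 0% = wild type cc124 cells in DMSO and 100% = ciliumless bld1 mutant cells.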 Conditions: OD600 absorbance, 2 days, at 10 µM, hits give high values.
On to `Cc1nc2c(OCc3ccccc3)cccn2c1CC#N`, for which the inhibition is 3.47%.

As for `Cc1ccc(=O)n(-c2ccccc2)c1`, the inhibition is 4.35%.

`O=C1c2c(O)ccc(O)c2C(=O)c2c(NCCNCCO)ccc(NCCNCCO)c21`: the inhibition is 28.8%.

With `NCC(O)c1ccc(O)c(O)c1` (stereo not given), the inhibition was -2.37%.

For the compound `S=C(S)OC1CC2CC1C1CCCC21` (stereo not given), the inhibition was 7.66%.

As for `O=c1ccc2c(OCCCCc3ccccc3)c3ccoc3cc2o1`, the inhibition was 10.5%.

Regarding `O=c1cc(O)cc(/C=C/c2ccc(O)c(O)c2)o1`, the inhibition is -6.22%.

For `CC(C)NC[C@@H](O)COc1ccc(CC(N)=O)cc1`, the inhibition is -8.19%.

For the compound `NCCCCC(=O)O`, the inhibition was 9.64%.

As for `COC(=O)C(N)Cc1ccc(Cl)cc1` (stereo not given), the inhibition was -0.698%.

On to `CC(=O)O[C@H]1CC2(C)[C@@H](C[C@@H](O)[C@H]3[C@@]4(C)CC[C@@H](O)[C@@H](C)[C@@H]4CC[C@@]32C)C1=C(CCC=C(C)C)C(=O)O` (stereo not given in full), for which the inhibition is 1.57%.

As for `CN1CCC[C@H]1c1cccnc1`, the inhibition was 0.862%.

For the compound `Nc1ccc(CCNc2ncnc3c2ncn3C2OC(CO)C(O)C2O)cc1` (stereo not given), the inhibition was 3.12%.

In the case of `O=C(CCc1ccc(O)cc1)c1c(O)cc(O)cc1O`, the inhibition was -0.519%.

Consider `CSC(N)=NCCC[C@H](N)C(=O)O`, for which the inhibition was 9.75%.

In the case of `C#CCn1c(=O)c2c(ncn2C)n(C)c1=O`, the inhibition was 3.25%.

Consider `CC(=O)/C(C)=N/O`, for which the inhibition was 1.74%.

As to `COc1ccccc1N1CCN(CCCNc2c(C)c(=O)n(C)c(=O)n2C)CC1`, the inhibition was 5.61%.

Take `NCC(O)C1CCCCCCC1` (stereo not given): the inhibition is 2.73%.

As to `CCn1cc(C(=O)O)c(=O)c2cc(F)c(N3CCNC(C)C3)c(F)c21` (stereo not given), the inhibition was 3.51%.

In the case of `CCN1/C(=C/C(C)=O)Sc2ccc(OC)cc21`, the inhibition is 9.38%.

With `Cn1c(=O)c2c(ncn2C)n(C)c1=O`, the inhibition was 1.74%.

With `O=C(/C=C/c1ccc(O)c(O)c1)OCCc1ccccc1`, the inhibition is 1.6%.

Turning to `Oc1cc(O)cc(/C=C/c2ccc(O)c(O)c2)c1`, the inhibition is 0.047%.

Turning to `CC(C)[C@@H]1NC(=O)[C@H](CCCCN)NC(=O)[C@@H](Cc2c[nH]c3ccccc23)NC(=O)[C@H](Cc2ccc(O)cc2)NC(=O)[C@H](C)N(C)C(=O)[C@H](Cc2ccccc2)NC1=O`, the inhibition was 6.6%.

For `Nc1nc2[nH]c(=O)cnc2c(=O)[nH]1`, the inhibition is 5.48%.

Turning to `CC(C)C[C@H](NC(=O)[C@@H](O)[C@H](N)Cc1ccccc1)C(=O)O`, the inhibition was 3.44%.

With `C=CC[C@H](N)C(=O)O`, the inhibition was 4.13%.

As to `NCC1OC(O[C@@H]2[C@H](O)C(OC3C(O)C(N)CC(N)C3OC3OC(CO)C(O)C(O)C3N)O[C@@H]2CO)C(N)C(O)C1O` (stereo not given in full), the inhibition is 4.9%.

Take `O=C(O)c1ccccc1Nc1cccc(OCc2ccc3ccccc3n2)c1`: the inhibition is 8.8%.

On to `COC(=O)C(C)(N)Cc1ccc(O)cc1` (stereo not given), for which the inhibition was 9.13%.

For the compound `CC(N)(Cc1ccc(O)cc1)C(=O)O` (stereo not given), the inhibition is 1.6%.

On to `N=C(N)SCCc1ccc(CCSC(=N)N)cc1`, for which the inhibition is 9.2%.

For the compound `NC/C=C/C(=O)O`, the inhibition was 9.04%.

`Oc1ccc(C2CNCCc3c2cc(O)c(O)c3Cl)cc1` (stereo not given): the inhibition is -6.72%.

With `S=C(Nc1ccccc1)Nc1nccs1`, the inhibition is 7.29%.

As to `COc1cc(/C=C(\C#N)C(=O)c2ccc(O)c(O)c2)cc(I)c1O`, the inhibition is 7.26%.

Consider `Nc1cc(=O)[nH]c(N)n1`, for which the inhibition is -17.2%.

`CN(C)CCC=C1c2ccccc2C=Cc2ccccc21`: the inhibition is 12.9%.

Take `Cn1cc(C(=O)OCC2CCN(CCNS(C)(=O)=O)CC2)c2ccccc21`: the inhibition is 6.02%.
